BLM helicase inh-1: inhibitors of human Bloom syndrome helicase BLM. P54132. recombinant BLM DNA unwinding, fluorescence dequenching. Potency, µM (highest dose often 56.1 µM), inactives show top-dose activity change, negative = inhibition, usual class: inhibitors. 0.2% of 350,000 active. AID 2528;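 note: plate controls were vehicle for no effect and no enzyme for full effect; nearly all actives have a fitted effect of over 35% in size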
RECQ1 inh-1: inhibitors of human RECQ1 DNA helicase. 0.54% of 240,000 active. RECQ1 DNA unwinding, red fluorescence kinetic read. AID 2549. P46063. Potency, µM (doses to about 57.3 µM), for inactives: at the highest dose activity, negative = inhibition, most hits filed as inhibitors;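 note: plate controls were vehicle for no effect and no enzyme for full effect; nearly all actives have a fitted effect of over 30% in size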
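RECQ1T1 50 nM; forked duplex (20 bp + 30-nt ss tails) 200 nM, ATP 2 mM final; pH 8.0, 2 mM MgCl2, 2.5 ug/ml poly(dI-dC); 15 min compound preincubation; discontinuous kinetic read over 2 h at RT.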
WRN helicase inh-1: WRN helicase (human) inhibition. WRN helicase unwinding, fluorescent forked duplex, kinetic. Potency, µM (titrated, usually from 114 µM), for inactives: at the top dose activity change, negative = inhibition, usual class: inhibitors. 0.46% of 360,000 active. AID 651768; note: % is set by controls: 0 for no effect and ±100 for the full control effect; nearly all actives have a fitted effect of over 55% in size
Target sequence (Q14191 whole entry, looked up): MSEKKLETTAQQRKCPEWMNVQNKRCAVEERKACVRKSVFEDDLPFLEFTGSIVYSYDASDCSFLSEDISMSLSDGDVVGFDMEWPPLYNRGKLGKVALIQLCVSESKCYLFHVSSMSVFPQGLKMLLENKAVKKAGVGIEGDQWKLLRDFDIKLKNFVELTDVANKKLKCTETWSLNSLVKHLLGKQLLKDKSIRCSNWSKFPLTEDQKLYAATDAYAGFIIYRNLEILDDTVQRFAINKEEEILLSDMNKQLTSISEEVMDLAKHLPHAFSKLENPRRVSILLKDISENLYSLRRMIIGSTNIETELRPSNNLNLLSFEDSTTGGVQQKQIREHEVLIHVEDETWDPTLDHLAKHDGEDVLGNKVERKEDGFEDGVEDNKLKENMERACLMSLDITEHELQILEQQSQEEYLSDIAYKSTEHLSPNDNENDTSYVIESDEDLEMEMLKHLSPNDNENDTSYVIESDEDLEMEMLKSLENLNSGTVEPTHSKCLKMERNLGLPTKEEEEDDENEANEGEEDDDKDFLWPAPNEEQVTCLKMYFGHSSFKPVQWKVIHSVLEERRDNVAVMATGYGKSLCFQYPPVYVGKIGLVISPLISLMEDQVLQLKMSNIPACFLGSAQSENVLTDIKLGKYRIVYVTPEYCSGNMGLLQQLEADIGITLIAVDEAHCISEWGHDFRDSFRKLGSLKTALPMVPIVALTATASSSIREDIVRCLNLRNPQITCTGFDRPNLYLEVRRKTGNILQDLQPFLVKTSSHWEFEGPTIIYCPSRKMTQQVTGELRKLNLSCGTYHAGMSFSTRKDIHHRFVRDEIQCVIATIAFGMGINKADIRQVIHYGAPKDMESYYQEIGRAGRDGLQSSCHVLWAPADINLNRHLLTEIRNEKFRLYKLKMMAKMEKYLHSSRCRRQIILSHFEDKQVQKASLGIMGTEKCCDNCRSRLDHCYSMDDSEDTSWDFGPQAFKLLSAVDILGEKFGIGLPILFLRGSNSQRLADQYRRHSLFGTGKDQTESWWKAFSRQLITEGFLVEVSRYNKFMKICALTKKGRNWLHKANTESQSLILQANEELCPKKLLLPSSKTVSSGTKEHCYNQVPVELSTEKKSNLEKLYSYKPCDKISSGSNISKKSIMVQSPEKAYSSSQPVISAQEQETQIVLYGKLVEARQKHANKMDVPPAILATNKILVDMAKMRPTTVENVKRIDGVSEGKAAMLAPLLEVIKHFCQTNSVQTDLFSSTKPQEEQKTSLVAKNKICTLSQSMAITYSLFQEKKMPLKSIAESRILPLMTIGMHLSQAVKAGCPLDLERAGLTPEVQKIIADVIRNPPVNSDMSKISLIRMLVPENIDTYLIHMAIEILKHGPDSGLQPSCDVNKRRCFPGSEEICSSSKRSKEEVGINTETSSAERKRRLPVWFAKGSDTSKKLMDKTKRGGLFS
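WRN at 20 nM final was preincubated with compound for 15 min at room temperature; reaction started with 100 nM forked duplex oligonucleotide carrying fluorophore and quencher plus 2 mM ATP (final). Unwinding followed kinetically by red fluorescence (ex 525/em 598 nm).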
L3MBTL1 inh-1: blocks human L3MBTL1; 0.66% of 230,000 active; AlphaScreen L3MBTL1–H3K9me1 peptide binding; Q9Y468; Potency, µM (series often up to 57.1 µM), for the others: top-dose activity, negative = inhibition, hits mostly inhibitors; note: % is set by controls: 0 for no effect and ±100 for the full control effect; nearly all actives have a fitted effect of over 60% in size
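AlphaScreen proximity signal between nickel-chelate acceptor and streptavidin donor beads (final 10 ug/mL) reports binding of 50 nM L3MBTL1 to 75 nM biotin-H3 K9me1 peptide; complex incubated with compounds 30 min at room temperature; cefsulodin titration as control.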
APE1 inh-1: blocks human APE1 abasic DNA cleavage | P27695 | recombinant APE1, TAMRA/BHQ-2 abasic DNA cleavage fluorescence | Potency, µM (top dose mostly 65.8 µM), inactives show top-dose activity change, negative = inhibition, usual class: inhibitors | 0.35% of 350,000 active | AID 2517;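 note: plate controls were vehicle for no effect and reference inhibitor for full effect; nearly all actives have a fitted effect of over 55% in size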
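0.75 nM APE1 + cpd, 15 min RT; start w/ 50 nM TAMRA/BHQ-2 THF-abasic dsDNA; kinetic fluor 525/598 nm ×3 reads @60 s; Δ(read3−read1); normalized to DMSO and NSC13755 control wells.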
APE1 dye cs: counter-screen for APE1 inhibitors: DNA dye displacement. shares compounds with APE1 inh-1. DNA fluorescent dye displacement counterscreen, fluorescence. Potency, µM (series often up to 28.5 µM), without a hit: at the highest dose activity change, negative = inhibition, usual class: inhibitors. 7% of 480 active;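 note: loss of thiazole orange fluorescence as the dye is displaced from duplex DNA; 0% = ThO with dsDNA and no compound and -100% = ThO without dsDNA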
Endo IV inh: counter-screen for APE1 inhibitors: inhibitors of E. coli endonuclease IV. 4% of 560 active. E. coli Endo IV, fluorogenic AP-site DNA cleavage. Potency, µM (titrated, usually from 27.1 µM), for inactives: at the highest dose activity change, negative = inhibition, most hits filed as inhibitors. shares compounds with APE1 inh-1;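 note: plate controls were uninhibited enzyme wells for no effect and no enzyme buffer wells for full effect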
APE1 inh-2: APE1 (human) endonuclease inhibition, confirmation; purified APE1, fluorogenic abasic-site DNA cleavage; AID 2572; shares compounds with APE1 inh-1; 44% of 750 active; Potency, µM (titrated, usually from 57.1 µM), without a hit: top-dose activity change, negative = inhibition, most hits filed as inhibitors; note: % is set by controls: 0 for no effect and ±100 for the full control effect; nearly all actives have a fitted effect of over 30% in size
APE1 FP inh: compounds that displace a DNA probe from human APE1; APE1 binding to TAMRA-labelled double-stranded DNA, fluorescence polarization displacement; shares compounds with APE1 inh-1; 7% of 480 active; Potency, µM (highest dose often 28.5 µM), for the others: at the highest dose activity, negative = inhibition, actives largely listed as inhibitors; note: % is set by controls: 0 for no effect and ±100 for the full control effect
BLM inh: confirmation of inhibitors of human Bloom syndrome helicase BLM; shares compounds with BLM helicase inh-1; BLM DNA unwinding, fluorescence quenching, biochemical; Potency, µM, for inactives: max response, negative = inhibition, actives largely listed as inhibitors; 40% of 220 active; AID 2585;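 note: strand separation dequenches TAMRA so unwinding raises red fluorescence; series mostly up to about 69 µM; % is set by controls: 0 for no effect and ±100 for the full control effect; nearly all actives have a fitted effect of over 45% in size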
RECQ1 inh conf: confirmation of human RECQ1 helicase inhibitors. shares compounds with RECQ1 inh-1. RECQ1 helicase DNA unwinding, fluorescence. Potency, µM (doses to about 229 µM), inactives show at the top dose activity change, negative = inhibition, usual class: inhibitors. 28% of 610 active. AID 2708; note: % is set by controls: 0 for no effect and ±100 for the full control effect; nearly all actives have a fitted effect of over 45% in size
ADP FP counter: ADP displacement flagged in RECQ1 inhibitor counter-screen. 27% of 530 active. shares compounds with RECQ1 inh-1. Potency, µM (highest dose often 228 µM), without a hit: top-dose activity change, negative = inhibition, usual class: inhibitors. AID 2711. ADP fluorescence polarization displacement counterscreen; note: % is set by controls: 0 for no effect and ±100 for the full control effect; nearly all actives have a fitted effect of over 45% in size
RECQ1 inh-2: blocks human RECQ1 DNA unwinding; Potency, µM (doses to about 119 µM), without a hit: top-dose activity, negative = inhibition, actives largely listed as inhibitors; recombinant RECQ1 DNA unwinding, red fluorescence; 15% of 1,100 active; shares compounds with RECQ1 inh-1; note: % is set by controls: 0 for no effect and ±100 for the full control effect; nearly all actives have a fitted effect of over 50% in size
L3MBTL1 inh-2: L3MBTL1 binding inhibition validated. shares compounds with L3MBTL1 inh-1. L3MBTL1 methyl-lysine binding inhibition, biochemical qHTS. Potency, µM, actives largely listed as inhibitors. 91% of 500 active. AID 540279; note: nearly all actives have a fitted effect of over 70% in size
AlphaScreen ctr2: interferes with AlphaScreen signal in L3MBTL1 counterscreen; shares compounds with L3MBTL1 inh-1; AlphaScreen counterscreen, signal inhibition; Potency, µM (top dose mostly 57.1 µM), for inactives: top-dose activity change, negative = inhibition, hits mostly inhibitors; 500 tested, under 10 active; note: 0% is about no effect
WRN helicase inh-2: confirmation of human WRN helicase inhibitors; shares compounds with WRN helicase inh-1; WRN helicase DNA unwinding, fluorescence kinetic; Potency, µM (doses to about 57.1 µM), inactives show at the highest dose activity, negative = inhibition, hits mostly inhibitors; 63% of 610 active; AID 720497; note: nearly all actives have a fitted effect of over 65% in size
TO DNA binding: DNA binding via thiazole orange displacement; shares compounds with WRN helicase inh-1; thiazole orange DNA binding displacement, fluorescence; Potency, µM (titrated, usually from 57.1 µM), for inactives: at the highest dose activity change, negative = inhibition, most hits filed as inhibitors; 10% of 610 active; AID 720499;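 note: drop in dye fluorescence marks compound binding to DNA; % is set by controls: 0 for no effect and ±100 for the full control effect; nearly all actives have a fitted effect of over 60% in size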
BLM helicase inh-2: counter-screen for WRN helicase inhibitors: human BLM helicase inhibition; shares compounds with WRN helicase inh-1; Recombinant BLM helicase DNA unwinding, red fluorescence; Potency, µM (doses to about 57.1 µM), without a hit: at the highest dose activity change, negative = inhibition, actives largely listed as inhibitors; 60% of 610 active; note: nearly all actives have a fitted effect of over 60% in size
* marks the source's active call; other numbers are inactive results. In the library only some 0.92% were active in any assay of this set; here they are far more common. Calls come from the whole dose curve; as a rule, active = well fitted curve in the direction sought with a large enough effect; inconclusive = small, poorly fitted or top-dose-only effect, or another doubt; inactive = no such curve, though single readings can be large; an effect the other way counts as inactive or inconclusive. Potency is the fitted concentration of half-maximal effect.

What do the screens show for `O=C(CCCSc1nc2ccccc2[nH]1)NC1CCCCC1`?
BLM helicase inh-1: -2%; RECQ1 inh-1: -4%; WRN helicase inh-1: 14%; APE1 inh-1: 0%

Results for CCn1c(SCc2nc3sc(C(=O)O)c(C)c3c(=O)[nH]2)nc2ccccc21 ?
BLM helicase inh-1: 67%; RECQ1 inh-1: inconclusive; WRN helicase inh-1: 20µM*; APE1 inh-1: 20µM*; APE1 inh-2: inconclusive; WRN helicase inh-2: 6.8µM*; TO DNA binding: 12µM*; BLM helicase inh-2: 19µM*

What do the screens show for `O=C(O)CCCN1C(=O)/C(=C\c2ccco2)SC1=S`?
BLM helicase inh-1: 59%; RECQ1 inh-1: inconclusive; WRN helicase inh-1: inconclusive; L3MBTL1 inh-1: 25µM*; APE1 inh-1: 20µM*; APE1 dye cs: -4%; Endo IV inh: 69%; APE1 inh-2: inconclusive; APE1 FP inh: -1%; L3MBTL1 inh-2: inconclusive; AlphaScreen ctr2: 1%; WRN helicase inh-2: inconclusive; TO DNA binding: -8%; BLM helicase inh-2: inconclusive

Results for Cc1ccc(NC(=O)CN2C(=O)S/C(=C/c3ccc(-c4cc(C(=O)O)ccc4C)o3)C2=O)cc1C ?
BLM helicase inh-1: inconclusive; RECQ1 inh-1: 14µM*; WRN helicase inh-1: 22µM*; APE1 inh-1: inconclusive; APE1 dye cs: 149%; Endo IV inh: -4%; APE1 inh-2: 7.1µM*; APE1 FP inh: 10µM*; RECQ1 inh conf: 22µM*; ADP FP counter: inconclusive; RECQ1 inh-2: inconclusive; WRN helicase inh-2: 7.6µM*; TO DNA binding: 193%; BLM helicase inh-2: 5.4µM*

What do the screens show for `O=C1CCCC(O)=C1N=Nc1ccc(C(=O)O)cc1`?
BLM helicase inh-1: 41%; RECQ1 inh-1: inconclusive; WRN helicase inh-1: 32µM*; L3MBTL1 inh-1: 3.2µM*; APE1 inh-1: 8.9µM*; APE1 dye cs: inconclusive; Endo IV inh: 66%; APE1 inh-2: 10µM*; APE1 FP inh: -10%; WRN helicase inh-2: 7.6µM*; TO DNA binding: inconclusive; BLM helicase inh-2: 12µM*

What do the screens show for `CCOc1cccc(CNn2cnnc2)c1OCc1ccccc1Cl`?
BLM helicase inh-1: 0%; RECQ1 inh-1: -12%; WRN helicase inh-1: -8%; L3MBTL1 inh-1: -2%; APE1 inh-1: -3%

How did CSc1nc(NCCOCCO)c2sc3nc(-c4ccco4)c4c(c3c2n1)CCC4 do in these assays?
BLM helicase inh-1: 25µM*; RECQ1 inh-1: 25µM*; WRN helicase inh-1: -13%; L3MBTL1 inh-1: 5.6µM*; APE1 inh-1: 32µM*; APE1 dye cs: 13µM*; Endo IV inh: -10%; APE1 inh-2: 13µM*; APE1 FP inh: -7%; BLM inh: inconclusive; RECQ1 inh-2: inconclusive; L3MBTL1 inh-2: 2.7*; AlphaScreen ctr2: -6%

Results for Cc1ccc(NC(=O)CSc2nc(-c3ccc(C(C)(C)C)cc3)nc3cc(=O)[nH]n23)cc1C ?
BLM helicase inh-1: 3%

How did Cc1noc(C)c1COc1ccc(C(=O)Nc2ccccc2)cc1 do in these assays?
BLM helicase inh-1: -2%; RECQ1 inh-1: -13%; WRN helicase inh-1: -8%; APE1 inh-1: -6%; RECQ1 inh conf: 2%; ADP FP counter: inconclusive

Results for Cc1nc2ccc(N)cc2c(=O)n1Cc1ccc(Cl)cc1 ?
BLM helicase inh-1: -1%; RECQ1 inh-1: -4%; WRN helicase inh-1: -17%; APE1 inh-1: 4%

Screening data from PubChem BioAssay.
